According to PubChem BioAssay (Tox21):
Values joined by “and” are separate entries in the source; they are usually repeats but may differ in a detail not shown here. Identical values can stand only once. Records with an inconclusive call do not appear. Active and inactive are the calls of the source. Unless noted, calls follow the shape of the dose curve; as a rule, active = well fitted curve in the direction sought with a large enough effect in the repeat runs; inconclusive = weak or mixed curves; inactive = no such curve, though single readings can be large; an effect the other way counts as inactive or inconclusive.

Assays:
[1] = qHTS assay to identify small molecule agonists of the androgen receptor (AR) signaling pathway in the presence of an antagonist - cell viability counter screen (AID 1259379); also: nearly all actives have a fitted effect of over 25% in size; also: potency is read from the fitted curve at half-maximal effect;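 as to activity change, negative = cytotoxicity: MDA-kb2 human breast cancer cells carrying an MMTV luciferase reporter; series mostly up to about 92 µM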
Summary of the method: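 Cells: MDA-kb2 (MMTV-luc, AR and GR elements), 3,000/well, 5 hr settle. Added: nilutamide 3.0uM final, then compounds (15 conc.). Incubation: 16 hr, 37C, no CO2. Read-out: CellTiter-Fluor, 1 hr, fluorescence.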

[2] = qHTS assay to identify small molecule agonists of the estrogen receptor beta (ER-beta) signaling pathway - cell viability counter screen (AID 1259380); also: nearly all actives have a fitted effect of over 30% in size; also: potency is read from the fitted curve at half-maximal effect
Summary of the method: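 HEK293T ER-beta-UAS-bla; 2% CS-FBS; 6 hr pre-plate, 16 hr cpd at 37C/5% CO2; LiveBLAzer read first, then CellTiter-Glo 30 min RT, luminescence.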

[3] = biological target: Androgen receptor (Homo sapiens) (UniProt P10275); assay: qHTS assay to identify small molecule agonists of the androgen receptor (AR) signaling pathway in the presence of an antagonist (AID 1259381; calls by dose curve; also: nearly all actives have a fitted effect of over 15% in size)
Summary of the method: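 MDA-kb2 cells, 3,000/well, rested 5hr at 37C/0% CO2 → nilutamide 3.0uM final or buffer → compounds, 15 conc. → 16hr at 37C → ONE-Glo, 30min RT → luminescence.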

[4] = qHTS assay to identify small molecule antagonists of the estrogen receptor beta (ER-beta) signaling pathway - cell viability counter screen (AID 1259382); also: nearly all actives have a fitted effect of over 55% in size; also: potency is read from the fitted curve at half-maximal effect; as to activity change, negative = cytotoxicity: series mostly up to about 92 µM
Summary of the method: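 Cells: ER-beta-UAS-bla HEK293T, 2,000/well, 2% CS-FBS, 6 hr settle. Cpd + E2 (1nM final), 16 hr, 37C/5% CO2. Bla FRET substrate 2 hr RT, then CellTiter-Glo 30 min RT, luminescence.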

[5] = biological target: Estrogen receptor (Homo sapiens) (UniProt P03372); assay: qHTS assay to identify small molecule agonists of the estrogen receptor alpha (ER-alpha) signaling pathway in the presence of an antagonist (AID 1259383; calls by dose curve; also: top concentration of the series differs between compounds; nearly all actives have a fitted effect of over 15% in size)
Summary of the method: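 VM7Luc4E2, endog. ER-alpha + 4×ERE-luc; charcoal-stripped FBS, phenol red-free, 5 d; 24hr plating; +10.0nM ICI-182,780 (final); cpds 15 conc, 22hr, 37C/5% CO2; ONE-Glo luminescence.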

[6] = qHTS assay to identify small molecule agonists or antagonists of the thyroid stimulating hormone receptor (TSHR) signaling pathway - wild type cell line counter screen (AID 1259384; calls by dose curve)
Summary of the method: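 Wild-type HEK293 cells were plated 18 h at 37 C/5% CO2, pin-dosed with compound plus Ro20-1724 medium, held 30 min at room temperature, then given cAMP-d2 and anti-cAMP-cryptate; fluorescence was read after 1 h. Fifteen concentrations, triplicate.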

[7] = biological target: Thyrotropin receptor (Homo sapiens) (UniProt P16473); assay: qHTS assay to identify small molecule antagonists of the thyroid stimulating hormone receptor (TSHR) signaling pathway (AID 1259385; calls by dose curve; also: nearly all actives have a fitted effect of over 20% in size; also: potency is read from the fitted curve at half-maximal effect)
Summary of the method: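 TSHR-HEK293 cells were plated and held 18 h at 37C/5% CO2, then given compound plus Ro20-1724 and stimulated with TSH at 1.5 ng/mL final. After 30 min at room temperature, cAMP was detected with cAMP-d2/anti-cAMP-cryptate (1 h) by fluorescence.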

[8] = qHTS assay to identify small molecule agonists of the estrogen receptor alpha (ER-alpha) signaling pathway in the presence of an antagonist - cell viability counter screen (AID 1259386);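 also: series mostly up to about 92 µM; cells exposed to compounds for 22 h at 37 °C before the viability read; nearly all actives have a fitted effect of over 30% in size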
Summary of the method: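 VM7Luc4E2, stripped-serum pre-culture 5 d; 24hr plating; +ICI-182,780 10.0nM final; cpds 15 conc, 22hr, 37C/5% CO2; CellTiter-Fluor added at 21hr, fluorescence 1hr later.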

[9] = biological target: Progesterone receptor (Homo sapiens) (UniProt P06401); assay: qHTS assay to identify small molecule agonists of the progesterone receptor (PR) signaling pathway (AID 1346784; calls by dose curve; also: nearly all actives have a fitted effect of over 30% in size)
Summary of the method: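 PR-UAS-bla HEK 293T cells (beta-lactamase reporter under UAS) in 2% charcoal-stripped FBS, dosed with 23 nL compound after 6 hr, incubated 16hr at 37C. LiveBLAzer B/G FRET substrate added, fluorescence read after 2 hours.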

[10] = biological target: Progesterone receptor (Homo sapiens) (UniProt P06401); assay: qHTS assay to identify small molecule antagonists of the progesterone receptor (PR) signaling pathway (AID 1346795; active = well fitted inhibition curve with a large enough effect in the signal ratio in the repeat runs, not every such curve was filed as active; the % refers to the signal ratio; also: potency is read from the fitted curve at half-maximal effect)
Summary of the method: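 PR-UAS-bla HEK293T cells with beta-lactamase reporter under UAS control, in 2% charcoal-stripped FBS, treated with compounds plus 1 nM promegestone (R5020, final) for 16 hr at 37C. Read-out: FRET beta-lactamase substrate fluorescence after 2 hr at room temperature.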

[11] = qHTS assay to identify small molecule antagonists of the progesterone receptor (PR) signaling pathway - cell viability counter screen (AID 1346798); also: nearly all actives have a fitted effect of over 50% in size; also: potency is read from the fitted curve at half-maximal effect; as to activity change, negative = cytotoxicity: series mostly up to about 92 µM
Summary of the method: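 PR-UAS-bla HEK293T cells, 3,000/well in 2% charcoal-stripped FBS medium, dosed with compounds plus R5020 agonist and incubated 16 h at 37C. Viability then measured in the same wells by CellTiter-Glo luminescence after 30 min at RT.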

[12] = qHTS assay to identify small molecule agonists of the progesterone receptor (PR) signaling pathway - cell viability counter screen (AID 1346799; calls by dose curve; also: nearly all actives have a fitted effect of over 45% in size; also: potency is read from the fitted curve at half-maximal effect)
Summary of the method: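 Counter screen in the PR-UAS-bla HEK293T wells (2% charcoal-stripped FBS, 16 h compound exposure at 37 C) after the bla read. CellTiter-Glo added, 30 min at room temperature, luminescence read as cell viability.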

[13] = qHTS assay to identify small molecule antagonists of the TGF-beta/Smad signaling pathway - cell viability counter screen (AID 1346824); also: nearly all actives have a fitted effect of over 50% in size
Summary of the method: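 SBE-bla HEK 293T cells were plated overnight at 37 C, then given compounds in DMSO plus TGF-beta1 (added as 0.25 ng/mL solution) for 5 hr. After the bla read, CellTiter-Glo was added to the same wells and luminescence read after 30 min at room temperature.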

[14] = qHTS assay to identify small molecule agonists of the TGF-beta/Smad signaling pathway - cell viability counter screen (AID 1346829); also: top concentration of the series differs between compounds; nearly all actives have a fitted effect of over 45% in size
Summary of the method: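 Tox21 qHTS format: SBE-bla HEK 293T cells treated with DMSO-dissolved compounds for 5 hr; CellTiter-Glo luminescence after 30 min at room temperature.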

[15] = qHTS assay to identify small molecule agonists of the TGF-beta/Smad signaling pathway (AID 1346859; active = well fitted activation curve with a large enough effect in the signal ratio in the repeat runs, not every such curve was filed as active; the % refers to the signal ratio; also: series mostly up to about 77 µM)
Summary of the method: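 SBE-bla HEK293T cells plated overnight, then compound exposure for 5 h at 37 C. Beta-lactamase reporter read with LiveBLAzer B/G FRET substrate after 2 h at room temperature, fluorescence at 405 nm excitation, 460/530 nm emission.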

[16] = biological target: Thyrotropin-releasing hormone receptor (Homo sapiens) (UniProt P34981); assay: qHTS assay to identify small molecule antagonists of the thyrotropin-releasing hormone receptor (TRHR) signaling pathway (AID 1346877; active = well fitted inhibition curve with a large enough effect in the repeat runs, not every such curve was filed as active; also: series mostly up to about 51 µM)
Summary of the method: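 Intracellular calcium fluorescence, read kinetically every second over 3 min, reports TRH-evoked signalling in HEK293 cells carrying TRHR. Test compounds were added 5 min ahead of a 1 nM TRH challenge.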

[17] = biological target: Thyrotropin-releasing hormone receptor (Homo sapiens) (UniProt P34981); assay: qHTS assay to identify small molecule agonists of the thyrotropin-releasing hormone receptor (TRHR) signaling pathway (AID 1346891; calls by dose curve; also: series mostly up to about 58 µM)
Summary of the method: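 HEK293 cells expressing TRHR plated 18 h at 37 C/5% CO2, calcium dye-loaded 2 h at 37 C, then compound added (agonist mode); kinetic calcium fluorescence read 3 min at 1 s intervals; 15 concentrations in triplicate.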

[18] = Human pregnane X receptor (PXR) small molecule agonists, qHTS cell viability counter screen (AID 1346977); also: nearly all actives have a fitted effect of over 50% in size; also: potency is read from the fitted curve at half-maximal effect
Summary of the method: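 PXR-Luc HepG2 cells (2,000/well, 5% charcoal-stripped FBS) preincubated 5 hr, then exposed to compounds 24 hr at 37 C. Viability read in the same wells by CellTiter-Fluor fluorescence, reagent added at 23 hr, 1 hr incubation.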

[19] = biological target: Estrogen receptor beta (Homo sapiens) (UniProt Q92731); assay: qHTS assay to identify small molecule antagonists of the estrogen receptor beta (ER-beta) signaling pathway (AID 1259378; active = well fitted inhibition curve with a large enough effect in the signal ratio in the repeat runs, not every such curve was filed as active; the % refers to the signal ratio; also: potency is read from the fitted curve at half-maximal effect)
Summary of the method: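 ER-beta-UAS-bla HEK293T (GripTite) cells in 2% charcoal-stripped FBS medium were preincubated 6 hr at 37C, dosed with compound, then stimulated with 1 nM E2 (final) for 16 hr; beta-lactamase reporter read by B/G FRET fluorescence after 2 hr substrate loading.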
% is scaled to controls: 0 for no effect and ±100 for the full control effect.

Chain of Androgen receptor (Homo sapiens) (P10275 whole entry, looked up): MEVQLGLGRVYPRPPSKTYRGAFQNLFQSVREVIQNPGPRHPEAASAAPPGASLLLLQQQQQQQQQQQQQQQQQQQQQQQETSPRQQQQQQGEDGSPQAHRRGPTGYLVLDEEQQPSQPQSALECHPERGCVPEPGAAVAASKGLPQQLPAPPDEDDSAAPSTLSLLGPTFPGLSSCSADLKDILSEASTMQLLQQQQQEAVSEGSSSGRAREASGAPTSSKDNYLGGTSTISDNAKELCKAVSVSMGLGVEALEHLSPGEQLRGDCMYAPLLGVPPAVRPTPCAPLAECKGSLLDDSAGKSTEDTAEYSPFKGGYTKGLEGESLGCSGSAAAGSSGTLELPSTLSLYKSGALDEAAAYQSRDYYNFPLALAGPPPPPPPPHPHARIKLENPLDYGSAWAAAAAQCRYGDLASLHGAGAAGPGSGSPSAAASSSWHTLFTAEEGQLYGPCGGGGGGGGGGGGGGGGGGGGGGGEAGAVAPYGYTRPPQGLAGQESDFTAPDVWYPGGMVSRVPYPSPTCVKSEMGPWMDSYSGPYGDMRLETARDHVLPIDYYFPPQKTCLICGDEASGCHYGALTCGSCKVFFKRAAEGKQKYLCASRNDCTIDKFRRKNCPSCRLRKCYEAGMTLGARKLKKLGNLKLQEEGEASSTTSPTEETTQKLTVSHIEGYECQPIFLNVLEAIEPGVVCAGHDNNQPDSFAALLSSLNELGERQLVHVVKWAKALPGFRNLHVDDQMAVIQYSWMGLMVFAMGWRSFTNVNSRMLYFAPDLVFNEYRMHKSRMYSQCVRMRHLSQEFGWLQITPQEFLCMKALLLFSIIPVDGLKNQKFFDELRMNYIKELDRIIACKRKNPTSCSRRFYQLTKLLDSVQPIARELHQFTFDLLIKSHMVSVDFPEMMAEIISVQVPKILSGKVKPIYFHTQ
Chain of Estrogen receptor (Homo sapiens) (P03372 whole entry, looked up): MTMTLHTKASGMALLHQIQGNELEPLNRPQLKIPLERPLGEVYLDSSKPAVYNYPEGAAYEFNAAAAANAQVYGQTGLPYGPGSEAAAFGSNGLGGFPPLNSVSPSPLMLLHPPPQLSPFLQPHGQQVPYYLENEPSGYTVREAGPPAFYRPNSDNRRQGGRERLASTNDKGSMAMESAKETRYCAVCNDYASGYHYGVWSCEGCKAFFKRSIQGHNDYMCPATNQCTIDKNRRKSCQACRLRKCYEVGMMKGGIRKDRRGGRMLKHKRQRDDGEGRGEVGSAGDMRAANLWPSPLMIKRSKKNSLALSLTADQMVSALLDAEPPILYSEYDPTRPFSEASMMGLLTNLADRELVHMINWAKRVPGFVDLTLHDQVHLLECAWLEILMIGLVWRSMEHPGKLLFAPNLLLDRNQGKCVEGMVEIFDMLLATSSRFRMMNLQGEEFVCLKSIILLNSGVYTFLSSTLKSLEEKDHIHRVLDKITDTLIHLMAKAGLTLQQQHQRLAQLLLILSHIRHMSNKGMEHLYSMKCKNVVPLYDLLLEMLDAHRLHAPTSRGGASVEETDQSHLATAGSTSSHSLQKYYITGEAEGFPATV
Chain of Thyrotropin-releasing hormone receptor (Homo sapiens) (P34981 whole entry, looked up): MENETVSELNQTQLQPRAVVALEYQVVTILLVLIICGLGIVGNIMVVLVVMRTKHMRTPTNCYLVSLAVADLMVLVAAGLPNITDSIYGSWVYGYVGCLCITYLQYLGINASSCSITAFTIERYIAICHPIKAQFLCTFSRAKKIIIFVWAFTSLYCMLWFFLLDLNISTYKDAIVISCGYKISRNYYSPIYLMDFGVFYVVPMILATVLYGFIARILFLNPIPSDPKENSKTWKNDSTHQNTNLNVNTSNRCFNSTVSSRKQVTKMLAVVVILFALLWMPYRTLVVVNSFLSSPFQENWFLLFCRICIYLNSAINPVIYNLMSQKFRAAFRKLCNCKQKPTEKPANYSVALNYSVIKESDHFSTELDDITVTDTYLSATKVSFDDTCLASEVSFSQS
Chain of Progesterone receptor (Homo sapiens) (P06401 whole entry, looked up): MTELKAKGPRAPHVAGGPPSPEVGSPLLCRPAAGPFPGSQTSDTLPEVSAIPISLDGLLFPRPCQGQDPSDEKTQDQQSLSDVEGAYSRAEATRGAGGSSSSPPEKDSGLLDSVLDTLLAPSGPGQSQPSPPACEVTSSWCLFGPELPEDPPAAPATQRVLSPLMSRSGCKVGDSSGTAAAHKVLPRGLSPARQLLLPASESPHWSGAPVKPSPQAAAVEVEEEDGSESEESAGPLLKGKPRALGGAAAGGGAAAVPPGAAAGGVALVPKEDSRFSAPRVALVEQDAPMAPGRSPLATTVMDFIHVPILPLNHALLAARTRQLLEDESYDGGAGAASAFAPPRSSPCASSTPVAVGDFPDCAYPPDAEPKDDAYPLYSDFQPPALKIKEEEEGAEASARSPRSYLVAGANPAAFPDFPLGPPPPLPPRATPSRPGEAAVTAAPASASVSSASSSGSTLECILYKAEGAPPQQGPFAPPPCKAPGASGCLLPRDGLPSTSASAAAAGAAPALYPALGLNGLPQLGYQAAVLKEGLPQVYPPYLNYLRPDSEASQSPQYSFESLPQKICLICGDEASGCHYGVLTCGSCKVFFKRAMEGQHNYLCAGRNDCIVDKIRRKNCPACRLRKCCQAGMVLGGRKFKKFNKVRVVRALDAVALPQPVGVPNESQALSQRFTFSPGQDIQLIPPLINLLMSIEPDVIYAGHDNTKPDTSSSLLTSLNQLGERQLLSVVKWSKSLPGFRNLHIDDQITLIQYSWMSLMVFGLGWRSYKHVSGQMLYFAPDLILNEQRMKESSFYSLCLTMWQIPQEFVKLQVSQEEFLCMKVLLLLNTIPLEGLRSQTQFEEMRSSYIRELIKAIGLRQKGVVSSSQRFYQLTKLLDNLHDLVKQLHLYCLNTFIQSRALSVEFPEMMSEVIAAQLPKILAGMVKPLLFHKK
Chain of Estrogen receptor beta (Homo sapiens) (Q92731 whole entry, looked up): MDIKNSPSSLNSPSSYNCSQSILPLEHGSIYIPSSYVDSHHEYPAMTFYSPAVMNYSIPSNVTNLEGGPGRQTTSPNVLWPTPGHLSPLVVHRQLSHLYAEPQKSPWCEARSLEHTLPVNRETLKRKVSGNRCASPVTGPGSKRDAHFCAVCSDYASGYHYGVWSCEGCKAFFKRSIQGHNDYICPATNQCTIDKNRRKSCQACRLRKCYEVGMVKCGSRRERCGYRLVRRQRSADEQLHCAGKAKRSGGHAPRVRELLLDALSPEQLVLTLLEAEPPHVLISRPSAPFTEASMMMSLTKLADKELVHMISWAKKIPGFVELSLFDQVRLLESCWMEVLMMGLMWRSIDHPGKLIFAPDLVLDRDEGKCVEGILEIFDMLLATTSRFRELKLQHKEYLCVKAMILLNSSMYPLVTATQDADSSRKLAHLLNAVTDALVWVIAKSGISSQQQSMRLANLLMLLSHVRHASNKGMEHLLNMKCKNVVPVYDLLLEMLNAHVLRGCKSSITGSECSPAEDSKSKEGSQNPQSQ
Chain of Thyrotropin receptor (Homo sapiens) (P16473 whole entry, looked up): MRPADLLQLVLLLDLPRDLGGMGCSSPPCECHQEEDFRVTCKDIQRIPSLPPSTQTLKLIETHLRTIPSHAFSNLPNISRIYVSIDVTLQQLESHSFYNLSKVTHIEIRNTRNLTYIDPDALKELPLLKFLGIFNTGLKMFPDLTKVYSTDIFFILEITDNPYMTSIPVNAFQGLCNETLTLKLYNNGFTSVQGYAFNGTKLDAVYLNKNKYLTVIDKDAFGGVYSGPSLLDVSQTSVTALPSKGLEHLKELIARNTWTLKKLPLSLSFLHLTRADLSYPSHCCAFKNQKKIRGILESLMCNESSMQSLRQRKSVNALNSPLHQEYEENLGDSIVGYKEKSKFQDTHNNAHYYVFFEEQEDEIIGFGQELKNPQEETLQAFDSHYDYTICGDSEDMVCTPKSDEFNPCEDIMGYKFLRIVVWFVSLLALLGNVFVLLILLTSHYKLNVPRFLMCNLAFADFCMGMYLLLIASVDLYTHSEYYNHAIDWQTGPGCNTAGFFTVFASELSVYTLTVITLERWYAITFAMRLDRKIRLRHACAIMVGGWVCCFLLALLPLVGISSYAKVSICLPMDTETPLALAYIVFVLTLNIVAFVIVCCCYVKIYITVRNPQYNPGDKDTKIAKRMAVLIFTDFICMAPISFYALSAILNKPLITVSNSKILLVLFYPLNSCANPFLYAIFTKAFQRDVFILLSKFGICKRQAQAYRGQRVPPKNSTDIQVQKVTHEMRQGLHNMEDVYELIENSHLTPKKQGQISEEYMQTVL

Clc1cccnc1
inactive: Potency [1] | Potency [2] | Potency [3] | Potency [4] | Potency [5] | outcome [6] | Potency [7] | Potency [8] | outcome [9] | Potency [10] | Potency [11] | Potency [12] | Potency [13] | Potency [14] | Potency [15] | Potency [16] | Potency [17] | Potency [18]

CCCCN(C)C
inactive: Potency [1] | Potency [2] | Potency [3] | Potency [4] | Potency [5] | outcome [6] | Potency [7] | Potency [8] | outcome [9] | Potency [10] | Potency [11] | Potency [12] | Potency [13] | Potency [15] | Potency [16] | Potency [17] | Potency [18]

CCCSS/C(CCO)=C(\C)N(C=O)Cc1cnc(C)nc1N
active: Potency [2] 26.6 µM
inactive: Potency [1] | Potency [3] | Potency [4] | Potency [5] | outcome [6] | Potency [7] | Potency [8] | Potency [10] | Potency [12] | Potency [13] | Potency [14] | Potency [15] | Potency [16] | Potency [17]

Clc1ccc(C(Cn2ccnc2)OCc2ccsc2Cl)c(Cl)c1 (centres undefined)
active: Potency [19] 10.6 µM | Potency [2] 23.7 µM | Potency [4] 29.8 µM | Potency [10] 3.35 µM | Potency [12] 8.41 µM
inactive: Potency [5] | outcome [6] | Potency [8] | outcome [9] | Potency [13] | Potency [14] | Potency [16] | Potency [17]

O=C1OC(=O)c2ccc3c4c(ccc1c24)C(=O)OC3=O
inactive: Potency [19] | Potency [1] | Potency [2] | Potency [4] | Potency [5] | outcome [6] | Potency [7] | Potency [8] | Potency [10] | Potency [11] | Potency [12] | Potency [13] | Potency [15] | Potency [16] | Potency [17] | Potency [18]

C=C(c1ccc(C(=O)O)cc1)c1cc2c(cc1C)C(C)(C)CCC2(C)C
active: Potency [19] 8.41 µM | Potency [2] 34.4 µM and 33.5 µM | Potency [4] 34.4 µM and 29.8 µM
inactive: Potency [1] | Potency [5] | Potency [8] | Potency [13] | Potency [14] | Potency [15] | Potency [18]

Clc1ccc(C(Cn2ccnc2)OCc2c(Cl)cccc2Cl)c(Cl)c1 (centres undefined)
inactive: Potency [1] | Potency [3] | Potency [5] | outcome [6] | Potency [7] | Potency [13] | Potency [14] | Potency [15]
active: Potency [2] 29.8 µM | Potency [4] 23.7 µM | Potency [10] 4.22 µM | Potency [11] 5.96 µM | Potency [12] 5.96 µM

S=C(SSSSSSC(=S)N1CCCCC1)N1CCCCC1
inactive: activity change, negative = cytotoxicity [1] -6.95% [at 19 µM] | activation [5] 7.24% [at 19 µM] | activation [9] 0.512% [at 19 µM] | viability change, negative = cytotoxic [13] 17.4% [at 15.8 µM] | activity change, negative = cytotoxicity [14] -0.13% [at 15.8 µM] | activation [15] 10.4% [at 15.8 µM] | activity, negative = inhibition [16] -6.79% [at 10.5 µM] | activation [17] 4.08% [at 11.8 µM] | activity change, negative = cytotoxicity [18] 0.702% [at 19 µM]
active: Potency [19] 13.4 µM | Potency [10] 13.4 µM

c1cc(OCC2CO2)cc(OCC2CO2)c1 (centres undefined)
inactive: Potency [1] | Potency [2] | Potency [3] | Potency [4] | Potency [5] | outcome [6] | Potency [7] | Potency [13] | Potency [14] | Potency [16] | Potency [17]
active: Potency [12] 60.6 µM

CCCCCCCC/C=C\CCCCCCCC(=O)OCCOC(=O)CCCCCCC/C=C\CCCCCCCC
inactive: Potency [19] | Potency [1] | Potency [2] | Potency [4] | Potency [5] | outcome [6] | Potency [7] | outcome [9] | Potency [11] | Potency [12] | Potency [13] | Potency [14] | Potency [15] | Potency [18]

CCCC(C)CCC(C)=O (centres undefined)
inactive: Potency [1] | Potency [2] | Potency [3] | Potency [4] | Potency [5] | outcome [6] | Potency [7] | Potency [8] | outcome [9] | Potency [10] | Potency [11] | Potency [12] | Potency [13] | Potency [15] | Potency [16] | Potency [17] | Potency [18]

CCOC(/C=C(\C)CCC=C(C)C)OCC
inactive: Potency [19] | Potency [1] | Potency [2] | Potency [4] | Potency [5] | outcome [6] | Potency [7] | outcome [9] | Potency [10] | Potency [11] | Potency [12] | Potency [13] | Potency [15] | Potency [16] | Potency [17]

C=C1C(C)(C)[C@@]2(Cl)C(Cl)[C@]1(Cl)C(Cl)(Cl)C2(Cl)Cl (some centres undefined)
active: Potency [19] 30.1 µM | Potency [2] 60 µM | Potency [11] 67.3 µM
inactive: Potency [3] | Potency [5] | outcome [6] | Potency [7] | Potency [13] | Potency [14] | Potency [15]

CC1(C)C(=O)N(Br)C(=O)N1Br
inactive: Potency [19] | Potency [1] | Potency [2] | Potency [3] | Potency [4] | outcome [6] | Potency [7] | Potency [8] | Potency [10] | Potency [12] | Potency [13] | Potency [14] | Potency [15] | Potency [18]

CC(NCCC(c1ccccc1)c1ccccc1)c1ccccc1 (centres undefined)
active: Potency [19] 26.6 µM | Potency [1] 23.7 µM | Potency [2] 18.8 µM | Potency [4] 18.8 µM | Potency [7] 29.8 µM | Potency [10] 29.8 µM | Potency [11] 21.1 µM | Potency [18] 26.6 µM
inactive: Potency [5] | outcome [6] | Potency [15] | Potency [16] | Potency [17]

Cc1cccc(Br)c1
active: Potency [2] 27.4 µM | Potency [10] 10.9 µM | Potency [11] 54.8 µM
inactive: Potency [1] | outcome [6] | Potency [7] | Potency [8] | outcome [9] | Potency [13] | Potency [14] | Potency [15]
